The campaign covered roughly 52,000 compounds. About 1,700 (3.3%) were called active. What follows is part of a selection rich in actives, with near analogues and random picks from the rest. Values without a mark were called inactive. No stated cut-off is given here; in the data, active means survival mostly below about 52% (no sharp cut-off); inactive means mostly above about 56%.

In this experiment the test system is Wild type. Description: growth inhibition of S. aureus wild type versus tarO mutant, primary screen, teichoic acid synthesis inhibitors, RN4220, OD600 (AID 463173). To be noted: S. aureus RN4220 wild type/DeltatarO growth, OD600, 18 h, active compounds read low, screened at 18.75 µg/mL (by protocol).
As to `CCCCn1c(=O)c2oc3ccccc3c2n(Cc2ccc(OC)cc2)c1=O`, the survival is 115%. As to `COc1ccc(-n2ccnc(NCc3cccs3)c2=O)cc1`, the survival is -3% (active). The figure for `FC(F)(F)c1ccc(-c2noc(-c3ccccc3Br)n2)cc1` is 89%. On to `CCc1ccc(OC(C)C(=O)N2CCC(c3nc4ccccc4o3)CC2)cc1` (centres undefined), for which the survival is 92%. Regarding `CCOC(=O)c1ccccc1NC(=O)c1cc2ccc3cccnc3c2[nH]1`, the survival is 121%. As to `O=C(NC1CC(=O)N(c2ccccc2)C1)c1ccc(S(=O)(=O)N2CCOCC2)cc1` (centres undefined), the survival was 14% (active). Then `Cc1cccn2c(=O)cc(COc3cccc(NC(=O)c4ccccc4F)c3)nc12`, with -6% (active); and `COc1cccc(-c2cc(C(=O)Nc3cc(OC)c(OC)c(OC)c3)on2)c1`, with 69%; and `O=C(NCC1CCCO1)C1CC(=O)N(c2ccccc2)C1` (centres undefined), with 123%. As to `CCOc1ccccc1N1CC(c2nc3ccccc3n2CCOc2ccccc2OC)CC1=O` (centres undefined), the survival is 107%. As to `CC(C)(C)c1ccc(-c2nnc(-c3ccccc3NC(=O)c3ccc(F)cc3F)o2)cc1`, the survival was 144%. As to `Cc1ccc(-c2nnc(Nc3ccc(F)cc3)c3ccccc23)cc1S(=O)(=O)NC(C)C`, the survival is 81%. With `COc1cccc(-n2c(=O)c3c(C)c(C(=O)N(C)C)sc3n(Cc3ccc(F)cc3Cl)c2=O)c1`, the survival is 83%.

Take `O=C(Nc1ccc(-c2nc3ccccc3s2)c(O)c1)c1ccc(Br)cc1`: the survival is 85%. As for `CCC(CC)c1nn2c(=O)cc(COc3ccc(NC(=O)c4ccc(Cl)cc4)cc3)nc2s1`, the survival was 86%.

With `CCN(CC)C(=O)c1sc2c(c1C)c(=O)n(-c1ccc(C)c(C)c1)c(=O)n2Cc1cc(=O)n2c(C)cccc2n1`, the survival was 22%. `COc1ccc(C2=NC(c3ccncc3)=Nc3ccc(Br)cc3N2)cc1`: the survival was 94%. `CC1CCc2c(sc(NC(=O)CCCOc3ccccc3)c2C(N)=O)C1` (centres undefined): the survival was 91%. The figure for `COc1ccc(C2C(=O)N(C3CCCCC3)CC(=O)N2CCc2ccc(C)cc2)cc1OC` (centres undefined) is 82%; for `CCN1CCN(c2cc3c(cc2F)c(=O)c(S(=O)(=O)c2cc(C)cc(C)c2)cn3CC)CC1` it is -3% (active); for `COc1ccccc1N1CCN(S(=O)(=O)c2ccc(-c3ccno3)cc2OC)CC1` it is 82%.

`CCCc1nc2ccccc2n1CC(O)COc1ccccc1` (centres undefined): the survival was 103%. For the compound `Cc1nnc(SCc2nc(-c3ccc(Cl)cc3)no2)n1-c1ccc(F)cc1`, the survival was 100%. For the compound `O=S(=O)(Nc1nc2n(n1)C(c1ccc(F)cc1)C=C(c1ccccc1)N2)c1ccccc1` (centres undefined), the survival was 74%. Then `CCC(Sc1nnc(C)n2c1cc1occc12)C(=O)Nc1ccccc1OC` (centres undefined), with 90%; and `CCOc1ccc(C(=O)/C=C/c2cn(CC(O)CN3CCCCCC3)c3ccccc23)cc1` (centres undefined), with 26% (active). Turning to `CCOc1cccc(C(=O)Nc2cc(C)c(O)c(-c3nc4ncccc4o3)c2)c1`, the survival was 84%.

Turning to `Cc1ccc(N(C)C(=O)Cn2cc(S(=O)(=O)N3CCCC3)c(S(=O)(=O)N3CCCC3)c2)cc1`, the survival is 73%. Then `O=C(Nc1ccc(F)cc1F)C(Cc1ccccc1)N1Cc2ccccc2C1=O` (centres undefined), with -6% (active). For the compound `Nc1nc2nc(-c3ccccc3)cc(=O)n2[nH]1`, the survival is 59%. Regarding `COc1ccc(C(=O)c2cn(CC(=O)Nc3cc(C)ccc3C)c3nc(C)ccc3c2=O)cc1`, the survival is 146%. The figure for `Cc1cccc(NC(=O)C(Cc2ccccc2)n2cccc2)c1C` (centres undefined) is 84%; for `CCC/C(O)=C1\C(=O)CC(C)(C)CC1=Nc1ccncc1` it is 115%; for `COc1ccc(OC)c(CNC(=O)c2c(C)oc3ncn(C)c(=O)c23)c1` it is 70%.

On to `CCN(CC)S(=O)(=O)c1ccc2c(c1)N(CC(=O)Nc1c(C)cccc1C)C(=O)C1CCCN21` (centres undefined), for which the survival is 73%. In the case of `Cc1ccc(CNC(=O)CCCc2nnc3n(C)c(=O)c4sccc4n23)cc1`, the survival was 92%.

Consider `O=C(CSc1nc2ccccc2o1)NC1CC1`, for which the survival is 86%. Then `CCSc1ncc(Cl)c(C(=O)Nc2ccc(S(=O)(=O)N(C)c3ccccc3)cc2)n1`, with 84%. Then `Cc1cc(C)cc(NC(=O)CCS(=O)(=O)c2cccc3nsnc23)c1`, with 64%; and `Cc1ccc(-c2nc(SCc3ccc(Br)cc3)n3[nH]c(=O)cc3n2)cc1`, with 10% (active). Then `CCn1ccc2c(OCC(=O)NCc3ccccc3)cccc2c1=O`, with 66%.

Take `O=S(=O)(Nc1ccc(Br)cc1F)c1ccc2nc(-c3ccccc3)[nH]c2c1`: the survival is 71%. Then `COc1ccc(NC(=O)CN2C(=O)CCc3cc(S(=O)(=O)N4CCOCC4)ccc32)c(OC)c1`, with 66%; and `COC(=O)c1cc(S(=O)(=O)N2CCN(c3cccc(C)c3)C(C)C2)c[nH]1` (centres undefined), with 98%. Then `CCOC(=O)c1sc2cccc(F)c2c1S(=O)(=O)NCc1ccccc1Cl`, with 130%; and `CSc1cccc(NC(=O)c2cccc(N3CCCS3(=O)=O)c2)c1`, with 115%; and `c1ccc(-n2nnnc2N2CCCC2)cc1`, with 102%. `COC(=O)c1c(NC(=O)c2cc3nc(-c4ccc(OC)cc4)cc(C(F)(F)F)n3n2)sc2c1CCCC2`: the survival is 73%. With `Cc1ccc(Nc2c3c(nc4ccccc24)CCC3)cc1F`, the survival is 2% (active). Take `O=S1(=O)C=C(Sc2nnnn2-c2ccccc2)c2ccccc21`: the survival was -1% (active).

Take `COc1ccc(CNC(=O)c2cccc(NC(=O)N3CCSc4ncccc43)c2)cc1`: the survival is 67%.

Take `Cc1ccc(C)c(NC(c2ccccc2)c2nnc(-c3ccccc3F)o2)c1` (centres undefined): the survival was 5% (active). Take `COc1ccc(CCNC(=O)c2ccc3c(c2)nc2n3CCOC2)cc1OC`: the survival is -4% (active).

Regarding `O=C(CCC(=O)N1CCOc2ccccc21)NCc1cccs1`, the survival is 83%.

Consider `CCN1CCN(C(=O)Cn2ncc3c4ccccc4n(Cc4c(C)cc(C)cc4C)c3c2=O)CC1`, for which the survival is 126%. As for `Cc1c(Cl)cccc1-n1ncc(C(=O)Nc2ccc(F)cc2F)c1C1CCN(C(=O)OC(C)(C)C)CC1`, the survival was 71%.

Take `O=C(NCc1ccc(F)cc1)c1ccc2c(Cl)c3c(nc2c1)CCCC3`: the survival is 62%. As to `COc1ccc(N2CCN(c3ncnc4c3nnn4C)CC2)cc1`, the survival is -2% (active).

As for `CCOc1ccc(NC(=O)N(Cc2c[nH]c3ccccc23)C2CCCCC2)cc1`, the survival was 79%.

The record behind these values is PubChem BioAssay AID463173 (ICCB-Longwood Screening Facility, Harvard Medical School, 2010).
